# What was measured:
# Assay in all cases: DAPPL (digital affinity profiling via proximity ligation, sequencing); 10 mM Tris-HCl pH 7.5, 50 mM NaCl, 1 mM DTT, 4% glycerol, room temperature, 30 min; GST-TFs on glutathione beads, 16-mer random dsDNA library, 0.1% formaldehyde crosslink after washing; high values mean tight binding
# FEV = biological target: T1, FEV (Homo sapiens, UniProt Q99581 1-238); settings: protein: recombinant; tags: N-terminal GST; dsDNA, one strand shown
# T1 sequence: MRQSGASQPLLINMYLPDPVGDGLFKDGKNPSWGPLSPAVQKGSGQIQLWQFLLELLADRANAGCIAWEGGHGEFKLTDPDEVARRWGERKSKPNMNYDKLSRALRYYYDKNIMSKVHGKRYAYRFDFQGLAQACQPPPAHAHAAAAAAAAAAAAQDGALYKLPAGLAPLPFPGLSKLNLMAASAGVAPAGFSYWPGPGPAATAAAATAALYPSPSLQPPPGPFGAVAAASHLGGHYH
# How it was run: (§1)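 Pools of DNA-barcoded human transcription factors, expressed in yeast as GST fusions on glutathione beads and combined with a tag-only sample, were incubated with 200 nmole of a 16-mer random double-stranded DNA library. Incubation took 30 min at room temperature in Tris/NaCl/DTT/glycerol buffer and was followed by washing, 0.1% formaldehyde crosslinking, proximity ligation (BsaI/T4 ligase, 1 h, 37 °C), PCR amplification and sequencing on an Illumina NextSeq500. Binding signal is the ratio of a hexamer's read frequency for a factor to its frequency for the tag-only sample.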
# ETV5 = ETV5 (Homo sapiens, UniProt P41161 1-510); settings: protein: recombinant; tags: N-terminal GST; dsDNA, one strand shown
# ETV5, sequence (P41161 whole entry): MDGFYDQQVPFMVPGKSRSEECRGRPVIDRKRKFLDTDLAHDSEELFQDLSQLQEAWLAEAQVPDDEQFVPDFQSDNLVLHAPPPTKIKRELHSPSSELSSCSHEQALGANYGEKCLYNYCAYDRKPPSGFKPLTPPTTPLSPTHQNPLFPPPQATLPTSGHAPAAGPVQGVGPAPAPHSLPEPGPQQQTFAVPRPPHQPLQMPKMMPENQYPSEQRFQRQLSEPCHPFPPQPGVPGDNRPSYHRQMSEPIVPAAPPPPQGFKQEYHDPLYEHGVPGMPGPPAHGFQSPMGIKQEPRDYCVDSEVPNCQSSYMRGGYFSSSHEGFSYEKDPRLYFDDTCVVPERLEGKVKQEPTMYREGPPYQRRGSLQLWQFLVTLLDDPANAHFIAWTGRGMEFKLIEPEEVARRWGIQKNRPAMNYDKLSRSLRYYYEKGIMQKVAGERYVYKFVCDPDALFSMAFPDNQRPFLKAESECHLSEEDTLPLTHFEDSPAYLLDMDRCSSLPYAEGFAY
# How it was run: as §1
# HSF1 = HSF1 (Homo sapiens, UniProt Q00613 1-529); settings: protein: recombinant; tags: N-terminal GST; chain copies: 3; dsDNA, one strand shown
# HSF1, sequence (Q00613 whole entry): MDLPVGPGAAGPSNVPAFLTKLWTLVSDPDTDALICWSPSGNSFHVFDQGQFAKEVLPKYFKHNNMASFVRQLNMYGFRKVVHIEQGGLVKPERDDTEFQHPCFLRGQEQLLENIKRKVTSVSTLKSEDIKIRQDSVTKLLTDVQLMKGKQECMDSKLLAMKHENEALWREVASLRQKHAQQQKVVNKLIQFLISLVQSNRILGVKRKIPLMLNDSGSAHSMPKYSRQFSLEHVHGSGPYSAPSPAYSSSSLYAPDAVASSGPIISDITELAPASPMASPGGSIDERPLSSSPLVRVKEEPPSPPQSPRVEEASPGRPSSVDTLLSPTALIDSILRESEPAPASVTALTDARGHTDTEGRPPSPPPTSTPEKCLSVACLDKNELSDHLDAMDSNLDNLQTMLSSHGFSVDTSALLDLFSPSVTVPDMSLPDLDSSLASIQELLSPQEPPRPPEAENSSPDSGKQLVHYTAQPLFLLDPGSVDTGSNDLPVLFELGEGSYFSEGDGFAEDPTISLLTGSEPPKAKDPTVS
# How it was run: as §1
# SPIC = biological target: T2, SPIC (Homo sapiens, UniProt Q8N5J4 1-248); settings: protein: recombinant; tags: N-terminal GST; dsDNA, one strand shown
# T2 sequence: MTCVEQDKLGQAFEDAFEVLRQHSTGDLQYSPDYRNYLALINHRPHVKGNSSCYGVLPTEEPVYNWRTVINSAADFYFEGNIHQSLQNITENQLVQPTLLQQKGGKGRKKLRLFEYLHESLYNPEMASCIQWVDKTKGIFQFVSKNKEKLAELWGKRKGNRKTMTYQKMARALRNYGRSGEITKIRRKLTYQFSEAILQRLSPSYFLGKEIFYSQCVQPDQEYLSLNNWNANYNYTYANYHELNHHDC
# How it was run: as §1
# ELF4 = ELF4 (Homo sapiens, UniProt Q99607 1-663); settings: protein: recombinant; tags: N-terminal GST; dsDNA, one strand shown
# ELF4, sequence (Q99607 whole entry): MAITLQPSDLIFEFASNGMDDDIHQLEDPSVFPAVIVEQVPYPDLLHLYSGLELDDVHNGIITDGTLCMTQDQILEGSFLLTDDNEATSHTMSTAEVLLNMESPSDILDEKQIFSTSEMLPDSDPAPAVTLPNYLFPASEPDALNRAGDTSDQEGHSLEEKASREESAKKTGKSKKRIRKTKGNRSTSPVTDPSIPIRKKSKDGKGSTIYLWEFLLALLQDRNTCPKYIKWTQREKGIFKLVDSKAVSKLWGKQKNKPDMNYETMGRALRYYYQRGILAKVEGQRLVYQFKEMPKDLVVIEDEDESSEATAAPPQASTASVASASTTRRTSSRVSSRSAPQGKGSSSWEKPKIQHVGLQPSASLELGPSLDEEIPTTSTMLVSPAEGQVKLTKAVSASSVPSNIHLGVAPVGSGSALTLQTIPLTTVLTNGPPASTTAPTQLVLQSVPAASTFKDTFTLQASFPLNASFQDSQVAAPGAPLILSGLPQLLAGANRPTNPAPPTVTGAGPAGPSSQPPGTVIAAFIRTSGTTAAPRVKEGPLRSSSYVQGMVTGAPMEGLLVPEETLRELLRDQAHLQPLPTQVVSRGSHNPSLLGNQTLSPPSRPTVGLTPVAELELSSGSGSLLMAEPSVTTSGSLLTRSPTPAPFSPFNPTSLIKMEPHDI
# How it was run: as §1
# ELK4 = biological target: T3, ELK4 (Homo sapiens, UniProt P28324-2 1-405); settings: protein: recombinant; tags: N-terminal GST; dsDNA, one strand shown
# T3 sequence: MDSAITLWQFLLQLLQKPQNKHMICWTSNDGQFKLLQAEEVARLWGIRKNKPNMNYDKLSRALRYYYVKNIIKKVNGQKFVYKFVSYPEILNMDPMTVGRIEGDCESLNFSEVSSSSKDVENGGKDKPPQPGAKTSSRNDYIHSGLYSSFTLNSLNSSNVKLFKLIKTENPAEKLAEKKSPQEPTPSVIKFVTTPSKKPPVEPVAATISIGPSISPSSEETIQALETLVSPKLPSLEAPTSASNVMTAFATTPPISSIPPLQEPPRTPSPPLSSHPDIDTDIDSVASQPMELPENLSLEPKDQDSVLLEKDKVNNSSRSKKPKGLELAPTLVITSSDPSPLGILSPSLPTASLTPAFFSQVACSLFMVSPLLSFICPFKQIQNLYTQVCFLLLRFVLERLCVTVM
# How it was run: as §1
# ETV2 = biological target: T4, ETV2 (Homo sapiens, UniProt O00321 1-342); settings: protein: recombinant; tags: N-terminal GST; dsDNA, one strand shown
# T4 sequence: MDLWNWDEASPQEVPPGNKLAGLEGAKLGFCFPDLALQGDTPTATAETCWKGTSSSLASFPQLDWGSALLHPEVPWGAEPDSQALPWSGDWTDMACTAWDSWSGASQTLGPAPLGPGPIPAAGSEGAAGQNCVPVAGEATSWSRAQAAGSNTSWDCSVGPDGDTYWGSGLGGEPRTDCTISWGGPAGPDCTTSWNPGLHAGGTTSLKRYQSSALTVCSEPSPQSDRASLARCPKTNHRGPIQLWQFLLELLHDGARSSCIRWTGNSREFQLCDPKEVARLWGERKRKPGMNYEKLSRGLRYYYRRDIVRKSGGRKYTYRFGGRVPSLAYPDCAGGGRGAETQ
# How it was run: as §1
# ELF3 = biological target: T5, ELF3 (Homo sapiens, UniProt P78545 1-371); settings: protein: recombinant; tags: N-terminal GST; dsDNA, one strand shown
# T5 sequence: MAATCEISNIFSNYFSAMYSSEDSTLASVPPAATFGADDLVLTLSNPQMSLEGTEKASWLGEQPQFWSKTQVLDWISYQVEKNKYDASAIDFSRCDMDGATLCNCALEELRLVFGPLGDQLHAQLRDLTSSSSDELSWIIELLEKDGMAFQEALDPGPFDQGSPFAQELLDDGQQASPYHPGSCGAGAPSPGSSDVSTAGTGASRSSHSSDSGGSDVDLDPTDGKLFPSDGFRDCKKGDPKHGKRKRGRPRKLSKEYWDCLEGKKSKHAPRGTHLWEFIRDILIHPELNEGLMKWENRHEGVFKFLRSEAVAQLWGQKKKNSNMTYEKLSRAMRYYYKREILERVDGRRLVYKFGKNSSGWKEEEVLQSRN
# How it was run: as §1
# CRX = CRX (Homo sapiens, UniProt O43186 1-299); settings: protein: recombinant; tags: N-terminal GST; dsDNA, one strand shown
# CRX, sequence (O43186 whole entry): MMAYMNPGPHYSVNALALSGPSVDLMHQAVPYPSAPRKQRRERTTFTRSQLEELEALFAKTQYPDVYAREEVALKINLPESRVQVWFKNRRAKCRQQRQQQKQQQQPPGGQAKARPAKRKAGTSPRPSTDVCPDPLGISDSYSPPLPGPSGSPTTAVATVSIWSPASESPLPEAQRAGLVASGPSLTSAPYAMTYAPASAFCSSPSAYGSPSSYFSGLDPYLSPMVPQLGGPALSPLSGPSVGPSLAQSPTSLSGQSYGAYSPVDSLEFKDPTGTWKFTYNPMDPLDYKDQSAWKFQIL
# How it was run: as §1
# ETV1 = ETV1 (Homo sapiens, UniProt P50549 1-477); settings: protein: recombinant; tags: N-terminal GST; dsDNA, one strand shown
# ETV1, sequence (P50549 whole entry): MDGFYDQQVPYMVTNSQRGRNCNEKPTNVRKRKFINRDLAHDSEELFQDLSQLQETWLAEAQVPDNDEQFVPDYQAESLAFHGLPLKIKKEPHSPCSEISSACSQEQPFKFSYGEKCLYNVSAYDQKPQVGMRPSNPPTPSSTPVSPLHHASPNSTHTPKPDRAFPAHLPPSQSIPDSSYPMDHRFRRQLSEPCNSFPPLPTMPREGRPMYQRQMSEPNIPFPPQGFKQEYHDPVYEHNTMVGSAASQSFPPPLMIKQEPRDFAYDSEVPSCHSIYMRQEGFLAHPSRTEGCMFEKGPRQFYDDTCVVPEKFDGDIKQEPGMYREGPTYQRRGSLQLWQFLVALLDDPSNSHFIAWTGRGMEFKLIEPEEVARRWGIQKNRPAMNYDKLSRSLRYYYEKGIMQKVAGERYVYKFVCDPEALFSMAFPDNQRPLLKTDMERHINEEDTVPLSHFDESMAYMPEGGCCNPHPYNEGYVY
# How it was run: as §1
# ERF = biological target: T6, ERF (Homo sapiens, UniProt P50548 1-548); settings: protein: recombinant; tags: N-terminal GST; dsDNA, one strand shown
# T6 sequence: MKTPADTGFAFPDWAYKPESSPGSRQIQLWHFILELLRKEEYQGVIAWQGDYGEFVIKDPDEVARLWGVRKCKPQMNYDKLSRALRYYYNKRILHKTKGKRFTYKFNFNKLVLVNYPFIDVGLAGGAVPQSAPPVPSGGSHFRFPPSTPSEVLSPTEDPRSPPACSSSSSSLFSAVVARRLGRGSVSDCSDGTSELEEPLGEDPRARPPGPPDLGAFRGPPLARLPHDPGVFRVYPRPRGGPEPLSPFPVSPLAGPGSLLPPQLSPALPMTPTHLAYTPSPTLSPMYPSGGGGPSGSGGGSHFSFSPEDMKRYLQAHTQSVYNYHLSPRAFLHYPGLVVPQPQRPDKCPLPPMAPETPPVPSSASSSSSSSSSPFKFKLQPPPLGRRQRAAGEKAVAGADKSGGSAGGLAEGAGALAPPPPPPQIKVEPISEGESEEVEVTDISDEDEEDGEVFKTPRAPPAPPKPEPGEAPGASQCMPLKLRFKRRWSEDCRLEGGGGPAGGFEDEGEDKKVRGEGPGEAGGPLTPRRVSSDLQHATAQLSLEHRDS
# How it was run: as §1
# ETV3L = biological target: T7, ETV3L (Homo sapiens, UniProt Q6ZN32 1-361); settings: protein: recombinant; tags: N-terminal GST; dsDNA, one strand shown
# T7 sequence: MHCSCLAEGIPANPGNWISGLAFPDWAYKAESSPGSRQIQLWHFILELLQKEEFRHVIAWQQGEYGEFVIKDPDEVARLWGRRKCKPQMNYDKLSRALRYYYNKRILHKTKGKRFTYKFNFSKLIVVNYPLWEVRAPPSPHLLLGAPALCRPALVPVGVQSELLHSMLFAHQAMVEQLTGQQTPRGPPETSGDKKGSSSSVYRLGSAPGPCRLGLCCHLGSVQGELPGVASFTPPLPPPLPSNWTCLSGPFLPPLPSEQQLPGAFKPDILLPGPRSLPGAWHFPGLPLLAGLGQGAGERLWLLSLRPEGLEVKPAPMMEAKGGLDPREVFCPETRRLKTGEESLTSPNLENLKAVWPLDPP
# How it was run: as §1
# ETS2 = biological target: T8, ETS2 (Homo sapiens, UniProt P15036 1-469); settings: protein: recombinant; tags: N-terminal GST; dsDNA, one strand shown
# T8 sequence: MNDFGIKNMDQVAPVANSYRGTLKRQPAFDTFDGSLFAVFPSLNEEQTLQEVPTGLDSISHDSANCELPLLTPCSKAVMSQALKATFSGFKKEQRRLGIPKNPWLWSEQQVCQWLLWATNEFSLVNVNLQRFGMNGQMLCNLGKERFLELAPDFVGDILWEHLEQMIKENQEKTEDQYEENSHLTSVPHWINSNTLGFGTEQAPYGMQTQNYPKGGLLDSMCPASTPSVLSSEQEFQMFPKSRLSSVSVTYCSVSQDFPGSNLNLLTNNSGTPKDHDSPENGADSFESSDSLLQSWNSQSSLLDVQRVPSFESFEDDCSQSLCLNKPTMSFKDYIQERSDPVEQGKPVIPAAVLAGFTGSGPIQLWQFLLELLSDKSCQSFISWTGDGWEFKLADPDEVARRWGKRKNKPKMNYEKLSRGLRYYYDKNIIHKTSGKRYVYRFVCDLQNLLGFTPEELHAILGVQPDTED
# How it was run: as §1
# SPDEF = biological target: T9, SPDEF (Homo sapiens, UniProt O95238 1-335); settings: protein: recombinant; tags: N-terminal GST; dsDNA, one strand shown
# T9 sequence: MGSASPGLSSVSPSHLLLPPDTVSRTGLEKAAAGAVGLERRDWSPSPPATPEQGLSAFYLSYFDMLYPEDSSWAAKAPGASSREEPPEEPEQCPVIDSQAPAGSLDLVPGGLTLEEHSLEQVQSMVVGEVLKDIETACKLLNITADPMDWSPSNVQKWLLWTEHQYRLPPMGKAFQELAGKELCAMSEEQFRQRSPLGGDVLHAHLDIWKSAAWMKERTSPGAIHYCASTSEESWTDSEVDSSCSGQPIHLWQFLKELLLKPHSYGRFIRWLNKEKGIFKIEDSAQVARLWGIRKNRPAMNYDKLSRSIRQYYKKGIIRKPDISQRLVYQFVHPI
# How it was run: as §1
# ETV7 = biological target: T10, ETV7 (Homo sapiens, UniProt Q9Y603 1-341); settings: protein: recombinant; tags: N-terminal GST; dsDNA, one strand shown
# T10 sequence: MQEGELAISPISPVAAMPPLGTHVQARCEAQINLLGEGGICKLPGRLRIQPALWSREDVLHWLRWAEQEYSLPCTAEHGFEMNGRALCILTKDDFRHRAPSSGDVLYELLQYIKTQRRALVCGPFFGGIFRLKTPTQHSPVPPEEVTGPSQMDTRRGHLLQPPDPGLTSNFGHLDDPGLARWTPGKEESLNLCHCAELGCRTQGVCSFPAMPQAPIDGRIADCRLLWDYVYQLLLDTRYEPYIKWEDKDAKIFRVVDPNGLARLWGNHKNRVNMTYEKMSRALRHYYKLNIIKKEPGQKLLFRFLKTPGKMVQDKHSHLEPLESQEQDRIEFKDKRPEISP
# How it was run: as §1
# ELF5 = biological target: T11, ELF5 (Homo sapiens, UniProt Q9UKW6-2 1-255); settings: protein: recombinant; tags: N-terminal GST; dsDNA, one strand shown
# T11 sequence: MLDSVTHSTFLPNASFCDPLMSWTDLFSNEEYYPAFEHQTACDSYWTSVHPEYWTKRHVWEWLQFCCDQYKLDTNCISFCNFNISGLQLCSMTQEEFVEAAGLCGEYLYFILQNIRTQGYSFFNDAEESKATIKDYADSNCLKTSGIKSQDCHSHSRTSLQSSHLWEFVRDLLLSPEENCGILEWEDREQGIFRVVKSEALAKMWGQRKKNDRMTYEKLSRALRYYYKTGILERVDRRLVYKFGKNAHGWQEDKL
# How it was run: as §1
# ETV3 = biological target: T12, ETV3 (Homo sapiens, UniProt P41162-2 1-143); settings: protein: recombinant; tags: N-terminal GST; dsDNA, one strand shown
# T12 sequence: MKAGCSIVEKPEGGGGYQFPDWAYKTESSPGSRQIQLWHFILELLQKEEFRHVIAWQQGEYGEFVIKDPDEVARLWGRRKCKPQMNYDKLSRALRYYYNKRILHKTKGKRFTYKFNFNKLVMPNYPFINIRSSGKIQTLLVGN
# How it was run: as §1
# ETV6 = ETV6 (Homo sapiens, UniProt P41212 1-452); settings: protein: recombinant; tags: N-terminal GST; dsDNA, one strand shown
# ETV6, sequence (P41212 whole entry): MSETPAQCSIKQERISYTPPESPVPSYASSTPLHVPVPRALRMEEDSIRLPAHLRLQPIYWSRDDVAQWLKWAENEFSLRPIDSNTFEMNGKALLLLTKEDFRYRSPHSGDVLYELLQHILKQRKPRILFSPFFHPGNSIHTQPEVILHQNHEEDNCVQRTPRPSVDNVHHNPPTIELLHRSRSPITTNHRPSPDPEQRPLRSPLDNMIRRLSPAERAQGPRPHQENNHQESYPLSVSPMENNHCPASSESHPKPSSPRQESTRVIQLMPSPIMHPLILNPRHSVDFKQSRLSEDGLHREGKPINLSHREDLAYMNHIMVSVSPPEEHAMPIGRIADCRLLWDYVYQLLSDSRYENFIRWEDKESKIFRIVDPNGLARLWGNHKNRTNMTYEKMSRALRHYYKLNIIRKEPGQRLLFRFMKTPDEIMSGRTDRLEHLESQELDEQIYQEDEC
# How it was run: as §1
sequence,measurement,setting,value
GCTAAA,binding signal,FEV,"1.05 fold enrichment (6-mer frequency, TF over GST control)"
same,binding signal,ETV5,"1.15 fold enrichment (6-mer frequency, TF over GST control)"
same,binding signal,HSF1,"1.17 fold enrichment (6-mer frequency, TF over GST control)"
same,binding signal,SPIC,"1.09 fold enrichment (6-mer frequency, TF over GST control)"
same,binding signal,ELF4,"1.06 fold enrichment (6-mer frequency, TF over GST control)"
same,binding signal,ELK4,"1.11 fold enrichment (6-mer frequency, TF over GST control)"
same,binding signal,ETV2,"1.12 fold enrichment (6-mer frequency, TF over GST control)"
same,binding signal,ELF3,"1.07 fold enrichment (6-mer frequency, TF over GST control)"
same,binding signal,CRX,"1.4 fold enrichment (6-mer frequency, TF over GST control)"
same,binding signal,ETV1,"1.26 fold enrichment (6-mer frequency, TF over GST control)"
same,binding signal,ERF,"1.19 fold enrichment (6-mer frequency, TF over GST control)"
same,binding signal,ETV3L,"1.15 fold enrichment (6-mer frequency, TF over GST control)"
same,binding signal,ETS2,"1.13 fold enrichment (6-mer frequency, TF over GST control)"
same,binding signal,SPDEF,"1.08 fold enrichment (6-mer frequency, TF over GST control)"
same,binding signal,ETV7,"1.08 fold enrichment (6-mer frequency, TF over GST control)"
same,binding signal,ELF5,"1.04 fold enrichment (6-mer frequency, TF over GST control)"
same,binding signal,ETV3,"1.13 fold enrichment (6-mer frequency, TF over GST control)"
same,binding signal,ETV6,"1.08 fold enrichment (6-mer frequency, TF over GST control)"
